This is part of a sample that, as a whole, favours compounds with a hit. Of some 83,000 tested, about 20% had one in any assay.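 How to read the values: 0–100, growth inhibition (40 = 60% inhibited); 0, no net growth; -100 to 0, cell death (-40 = 40% of starting cells died; -100 = all dead).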 Unmarked numbers belong to inactive results. The source made the active and inactive calls.
Test system: NCI-H522 lung
Assay: NCI-60 one-dose screen, 48 h (100 = growth as untreated, 0 = no growth, -100 = all killed)
Conditions: 10 µM
Method: Growth inhibition of the NCI-H522 human Non-Small Cell Lung tumor cell line is measured as a screen for anti-cancer activity. Cells are grown in 96 well plates and exposed to the test compound for 48 hours. Compounds are tested at a single concentration, which is 10^-5 M for most compounds. The reported endpoint is percent growth (GI% or GIPRCNT), where numbers from 0 - 100% represent growth inhibition, and numbers from -100% - 0 represent cell death. For example, a value of 40 represents 60% growth inhibition. A value of 0 means no net growth occurred over the course of the experiment. A value of -40 indicates 40% of cells at the beginning of the experiment died by the end of the experiment. A value of -100 means all cells are dead at the end of the experiment.
NCI-60 Human Tumor Cell Lines Screen was performed using the standard one-dose NCI protocol, which is described in more detail at https://dtp.cancer.gov/discovery_development/nci-60/default.htm.
Compounds with GIPRCNT values below 10 were considered active. Activity score was based on GIPRCNT using the following formula: […]
Score is 0 for GIPRCNT values of 100 or above, 50 for GIPRCNT values of 0, and 100 for GIPRCNT values of -100.

SMILES | growth
OC[C@@H](O)[C@@H](O)CO | 96.6%
COc1cc2oc(-c3ccc(O)cc3)cc(=O)c2c(O)c1I | 86.2%
COc1cc(/C=C/C(=O)C(=Cc2ccc(F)c(F)c2)C(=O)/C=C/c2ccc(O)c(OC)c2)ccc1O | -48.3% (active)
FC(F)(F)Oc1ccc2c(c1)C[C@H]1C[C@@H](c3ccoc3)N2O1 | 99.6%
O=C(CCCCCCC(=O)Nc1ccc2c(c1)/C(=C/c1ccc[nH]1)C(=O)N2)NO | 14.8%
Cc1cc(=O)c2c(C)ccc(C)c2[nH]1 | 96.2%
Cc1nc2cc(Nc3nc(Nc4ccc(F)cc4)nc(-c4ccc(Cl)cc4)n3)ccc2n1Cc1ccccc1 | 82.8%
COc1ccc(/C=C/C(=O)N2CCC(O)CC2)cc1OC1CCCC1 | 87.1%
CCOC(=O)c1cc2c(n(C)c1=O)-c1cnn(-c3ccc(OC)cc3)c1CC2 | 83.3%
Cn1c2c(cc(S(=O)(=O)c3ccccc3)c1=O)CCc1c-2cnn1-c1ccccc1Cl | -72.1% (active)
O=C1c2ccccc2-c2cn(Cc3ccccc3)c3cccc(c23)C1c1cccnc1 (stereo not given) | -12.4% (active)
Cc1nc(NN)c([N+](=O)[O-])c(NN)n1 | 108%
CN1CCc2cccc3c2C1Cc1ccc(O)c(O)c1-3 (stereo not given) | 39.5%
O=C(O)C[C@H](O)C[C@H](O)/C=C/c1c(C2CC2)nc2ccccc2c1-c1ccc(F)cc1 | 53.7%
O=C1C(Cl)=C(NCCCN2CCOCC2)C(=O)c2ccccc21 | 89.9%
Cc1cccc2c(=O)c3c(sc12)c(NCCNCCO)nc1ccccc13 | 29.1%
Cc1nn(-c2ccccc2)c2nc3nc4c(c(N)c3c(-c3ccc(Cl)cc3)c12)CCCC4 | 90.6%
COc1ccc(-c2[nH]ncc2Nc2cc(OC)c(OC)c(OC)c2)cc1 | 12.7%
O=C(c1cnn2c1NC(c1ccc(F)cc1)C2)N1CCCCC1 (stereo not given) | 93.3%
O=C1CC2c3cc(-c4cc5ccccc5o4)ccc3CCN2C(=O)N1c1ccccc1 (stereo not given) | 69.9%

SMILES | growth
COc1cccc(C2C3=C(COC3=O)N(CCO)c3cc4c(cc32)OCO4)c1 (stereo not given) | -39.4% (active)
COc1cc(/C=C/C(=O)CC(=O)/C=C/c2cc(Br)c(OC)c(OC)c2)cc(Br)c1OC | 92.8%
COc1cccc2c(=O)c3c(sc12)c(NCCN(C)C)nc1ccccc13 | 29.1%
CCCCCCCCCCCCCCNc1nc(CO)ncc1-c1ccc(C(F)(F)F)cc1 | 90.6%
Clc1ccc(C2=NN(c3ccccc3)[C@H](c3cn(-c4ccccc4)nc3-c3ccccc3)C2)cc1 | 91.5%
COc1ccc(/C=C2\CN(Cc3cn(CCCNc4ccnc5cc(Cl)ccc45)nn3)C/C(=C\c3ccc(OC)c(OC)c3)C2=O)cc1OC | 0.468% (active)
O=C(N/N=C/c1ccc2c(c1)OCO2)c1cnn2c1NC(c1ccccc1)C2 (stereo not given) | 45.7%
CCN(C(=O)c1ccc2c3c(cccc13)C=C2)c1ccccc1 | 79.1%
O=C(NCc1ccco1)C1CCN(S(=O)(=O)c2ccc(Cl)cc2)CC1 | 68.7%
O=C1CCC(N2C(=O)c3cccc(NCCOCCOCCNC(=O)c4cc5c(o4)C(=O)c4ccccc4C5=O)c3C2=O)C(=O)N1 (stereo not given) | -55% (active)
O=S(=O)(Nc1ccccc1Cl)c1ccc(-c2cnc(C3CC3)o2)cc1 | 10.9%
NC(=O)c1cc(Cl)ccc1NC(=O)COc1ccccc1 | 44.2%
Cc1cc(C)c(S(=O)O)c(C)c1 | 101%
COc1cc(/C=C2\C(=O)N(c3c(Cl)cccc3Cl)c3ccccc32)cc(OC)c1O | 28%
COc1ccc(/C=N/NC(=O)c2cnn3c2NC(c2ccccc2)C3)cc1OC1CCCC1 (stereo not given) | 79.5%
CC(=O)OC[C@]1(C)C=C2C(=O)[C@](C)(O)C3(CC3)C(C)=C2[C@H]1OC(C)=O | 71.1%
COC(=O)c1c2c(c(C)[n+]([O-])c1C)C(=O)C=C(NCc1ccc(Cl)cc1)C2=O | -15.1% (active)
CN(C)C(=S)SCN1C(=O)c2ccc([N+](=O)[O-])cc2S1(=O)=O | 103%
N#CC1=C(N)Oc2cc(N)ccc2C1c1ccc(F)cc1 (stereo not given) | 54.1%
CC1(C)CC(=O)C2=C(C1)Nc1cc3c(cc1C2c1ccc(F)cc1)OCO3 (stereo not given) | 80.9%

From PubChem BioAssay (NCI)
